# Measured values from PubChem BioAssay (NCATS).
# Results filed as inconclusive are left out. A call without a number means that no potency is given here. A number with no mark means an inactive call. Active and inactive are the calls of the source. Unless noted, the call rests on the fitted dose curve; in most records, active means well fitted curve in the direction sought with a large enough effect; inconclusive means small, poorly fitted or top-dose-only effect, or another doubt; inactive means no such curve, though single readings can be large; an effect the other way counts as inactive or inconclusive.
# Columns and labels:
# [1] = molecular target: Calcium and integrin-binding protein 1 (Homo sapiens) (UniProt Q99828); assay: Primary qHTS for Identification of Calcium Integrin Binding Protein 1 (CIB1) Competitor (AID 1508620); further: potency means the concentration at half of the fitted maximal effect;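 on activity change, negative = inhibition: GST tagged CIB1 binding a fluorescein labelled alphaIIb integrin peptide tracer; top concentration of the series differs between compounds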
# In short: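 Fluorescence polarization competition: GST-tagged CIB1 (1 uM final) preincubated with compound 15 min at room temperature, then FITC-labelled alphaIIb peptide (100 nM final) added. After 15 min at room temperature, polarization read at Ex 480/Em 540.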
# [2] = Primary qHTS for inhibitors of nuclear receptor binding SET domain protein 2 (NSD2) in an isogenic RCH-ACV NSD2 p.E1099K mutant (9B) (AID 1645876); further: nearly all actives have a fitted effect of over 70% in size; further: potency means the concentration at half of the fitted maximal effect
# [3] = molecular target: Cytochrome P450 2D6 (Homo sapiens) (UniProt P10635); assay: Cytochrome P450 family 2 subfamily D member 6 (CYP2D6) small molecule antagonists: luciferase biochemical (cell-free) qHTS assay (AID 1645840; active means well fitted curve in the direction sought with a large enough effect in the repeat runs; an effect the other way counts as inactive or inconclusive; further: nearly all actives have a fitted effect of over 55% in size; further: potency means the concentration at half of the fitted maximal effect; on activity change, negative = inhibition: series mostly up to about 57 µM)
# In short: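 P450-Glo CYP2D6 system: proluciferin substrate converted by enzyme to luciferin, read by luminescence proportional to activity. Enzyme-substrate mix with compound 10 min at room temperature, then NADPH regeneration 1 h before detection reagent.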
# [4] = molecular target: Cytochrome P450 2C9 (Homo sapiens) (UniProt P11712); assay: Cytochrome P450 family 2 subfamily C member 9 (CYP2C9) small molecule antagonists: luciferase biochemical (cell-free) qHTS assay (AID 1645842; active means well fitted curve in the direction sought with a large enough effect in the repeat runs; an effect the other way counts as inactive or inconclusive; further: nearly all actives have a fitted effect of over 55% in size; further: potency means the concentration at half of the fitted maximal effect; on activity change, negative = inhibition: series mostly up to about 57 µM)
# In short: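 P450-Glo CYP2C9 system: proluciferin substrate with enzyme in mix containing 0.4% BSA, 10 min at room temperature, then NADPH regeneration solution added and incubated 1 h at 37C. Detection reagent stopped reaction; luminescence read after 20 min as RLU.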
# [5] = Primary qHTS for small molecule stabilizers of the endoplasmic reticulum resident proteome: Secreted ER Calcium Modulated Protein (SERCaMP) assay (AID 1508630)
# In short: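 The SH-SY5Y reporter protocol was run at 3 concentrations up to 38.3 uM (primary) or 11 concentrations (follow-up): 16 h compound, 100 nM thapsigargin for 4 h, then extracellular luciferase luminescence.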
# [6] = A High-Content qHTS Against Drug Library for the Identification of Small Molecules that Inhibit DYT1 Early Onset Primary Dystonia-Associated Cell Pathology (AID 1645839; calls by dose curve; further: potency means the concentration at half of the fitted maximal effect)
# In short: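 Cells were seeded and left for 24 h, then dosed with compound alongside tetracycline induction of mutant EGFP-TorsinA. They were incubated for 48 h, fixed in 4% paraformaldehyde, permeabilized and imaged for mislocalization (%pathology) and cell count.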
# [7] = Cytotoxicity counterscreen for inhibitors of SARS-CoV-2 cell entry (AID 1645845; calls by dose curve; further: series mostly up to about 57 µM; nearly all actives have a fitted effect of over 50% in size); settings: outcome: dose series up to 57.1 µM unless noted
# In short: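 Counterscreen run in the same HEK293-ACE2 line as the pseudotyped-particle entry assay, without particles. Viability after 48 h at 37 C was read as ATP luminescence, scaled between cell-containing and cell-free wells.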
# Calcium and integrin-binding protein 1 (Homo sapiens), sequence (Q99828 whole entry, looked up): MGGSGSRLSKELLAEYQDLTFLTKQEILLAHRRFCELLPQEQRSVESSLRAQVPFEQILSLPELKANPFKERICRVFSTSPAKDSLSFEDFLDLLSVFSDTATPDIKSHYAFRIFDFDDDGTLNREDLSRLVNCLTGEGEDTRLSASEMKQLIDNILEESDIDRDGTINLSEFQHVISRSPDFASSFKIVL
# Cytochrome P450 2D6 (Homo sapiens), sequence (P10635 whole entry, looked up): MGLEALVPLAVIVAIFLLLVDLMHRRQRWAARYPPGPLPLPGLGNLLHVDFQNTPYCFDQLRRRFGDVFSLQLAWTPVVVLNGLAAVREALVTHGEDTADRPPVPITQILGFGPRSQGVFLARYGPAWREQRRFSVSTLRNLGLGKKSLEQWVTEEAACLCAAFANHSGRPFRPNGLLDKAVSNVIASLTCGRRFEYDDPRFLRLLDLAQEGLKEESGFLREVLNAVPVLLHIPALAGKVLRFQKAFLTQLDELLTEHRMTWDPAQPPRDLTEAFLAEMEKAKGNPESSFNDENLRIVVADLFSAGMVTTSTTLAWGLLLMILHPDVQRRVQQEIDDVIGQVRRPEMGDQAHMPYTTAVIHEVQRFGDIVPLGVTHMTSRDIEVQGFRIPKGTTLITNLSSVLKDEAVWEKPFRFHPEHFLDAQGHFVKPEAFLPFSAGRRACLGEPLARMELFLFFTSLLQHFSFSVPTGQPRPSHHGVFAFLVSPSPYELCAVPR
# Cytochrome P450 2C9 (Homo sapiens), sequence (P11712 whole entry, looked up): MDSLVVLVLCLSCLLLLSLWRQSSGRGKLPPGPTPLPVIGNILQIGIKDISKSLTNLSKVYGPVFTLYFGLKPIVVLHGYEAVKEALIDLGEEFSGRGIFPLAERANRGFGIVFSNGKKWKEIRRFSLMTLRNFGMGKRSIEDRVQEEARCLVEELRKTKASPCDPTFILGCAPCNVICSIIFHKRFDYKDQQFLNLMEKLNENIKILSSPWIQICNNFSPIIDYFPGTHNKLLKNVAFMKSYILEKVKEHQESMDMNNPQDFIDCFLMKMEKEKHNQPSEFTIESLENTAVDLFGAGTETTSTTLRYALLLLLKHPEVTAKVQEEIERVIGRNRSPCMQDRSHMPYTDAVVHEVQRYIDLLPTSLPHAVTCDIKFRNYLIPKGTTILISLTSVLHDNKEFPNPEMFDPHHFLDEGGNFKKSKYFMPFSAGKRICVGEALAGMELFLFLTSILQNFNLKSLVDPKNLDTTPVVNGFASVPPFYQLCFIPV
structure (smiles),measurement,setting,value
C/C=C(\C)C(=O)O[C@H]1[C@H](OC(C)=O)[C@]2(CO)[C@H](O)[C@H](O)[C@]3(C)C(=CCC4[C@@]5(C)CC[C@H](O[C@@H]6O[C@H](C(=O)O)[C@@H](O)[C@H](O[C@@H]7OC[C@H](O)[C@H](O[C@@H]8OC[C@H](O)[C@H](O)[C@H]8O)[C@H]7O)[C@H]6O[C@@H]6O[C@H](CO)[C@@H](O)[C@H](O)[C@H]6O)C(C)(C)C5CC[C@]43C)[C@@H]2CC1(C)C (some centres undefined),"activity change, negative = inhibition",[1],1% [at 12.4 µM]
same,"activity change, negative = viability loss",[2],-4.86% [at 9.23 µM]
CC(C)[C@@H](CN1CC[C@@](C)(c2cccc(O)c2)[C@@H](C)C1)NC(=O)[C@H]1Cc2ccc(O)cc2CN1,Potency,[1],inactive
same,Potency,[3],6.01 µM (active)
same,Potency,[4],inactive
same,Potency,[2],18300 nM (active)
COC1C(O)C(C)OC(OC2C(CO)O[C@@H](O[C@@H]3CC4CCC5C(CC[C@]6(C)[C@@H](C7=CC(=O)OC7)CC[C@]56O)[C@@]4(C)[C@H](O)C3)C(O)C2O)C1O (some centres undefined),Potency,[1],inactive
same,Potency,[2],430 nM (active)
C/C=C(\C)C(=O)OC1CC2C(CC=C3CC(OC4CC(OC)C(OC5CC(OC)C(OC6OC(C)C(OC7OC(CO)C(O)C(O)C7O)C(OC)C6O)C(C)O5)C(C)O4)CCC32C)C2(O)CCC(C(C)=O)C12C (centres undefined),Potency,[1],inactive
same,"activity change, negative = viability loss",[2],-7.24% [at 9.23 µM]
CC(N)Cc1c[nH]c2ccccc12 (centres undefined),Potency,[1],inactive
same,Potency,[3],23.9 µM (active)
same,Potency,[4],inactive
same,Potency,[2],inactive
C[CH2][Hg][S]c1ccccc1C(=O)O,Potency,[1],22.4 µM (active)
same,outcome,[5],inactive
same,Potency,[6],5.01 µM (active)
same,Potency,[4],3.47 µM (active)
same,Potency,[2],668 nM (active)
CC(=O)O[C@H]1C[C@@H](OC(C)=O)C(C)(C)C2C[C@@H](O)[C@]3(C)C(CC[C@@]4(C)[C@H](C5=CC(=O)OC5O)C[C@H]5O[C@]543)[C@]21C (some centres undefined),Potency,[1],inactive
same,Potency,[2],inactive
CC(C)(C)c1cc(C(C)(C)C)c2c(c1)C(O)(C(F)(F)F)C(=O)O2 (centres undefined),Potency,[1],inactive
same,Potency,[3],inactive
same,Potency,[4],21.3 µM (active)
same,Potency,[2],inactive
COc1cc(CCNCc2ccccc2O)c(OC)cc1C#N,Potency,[1],inactive
same,Potency,[3],1.9 µM (active)
same,Potency,[4],9.52 µM (active)
same,Potency,[2],inactive
Clc1ccc(OCC2=NCCN2)cc1Cl,Potency,[1],inactive
same,Potency,[3],8.49 µM (active)
same,Potency,[4],inactive
same,Potency,[2],inactive
COC(=O)N1CCN(C(=O)Cc2ccc(Cl)c(Cl)c2)[C@@H](CN2CCCC2)C1,Potency,[1],inactive
same,Potency,[3],4.77 µM (active)
same,Potency,[4],inactive
same,Potency,[2],inactive
Cc1cccc(NC(=O)N[C@@H]2N=C(c3ccccc3)c3ccccc3N(C)C2=O)c1,Potency,[1],inactive
same,Potency,[3],inactive
same,Potency,[4],12 µM (active)
COc1cc(C)[nH]c(=O)c1CNC(=O)c1c(C)n([C@H](C)C2CCOCC2)c2ccccc12,Potency,[1],inactive
same,Potency,[3],inactive
same,Potency,[4],13.5 µM (active)
same,outcome,[7],inactive
same,Potency,[2],inactive
OC1(c2ccc(Cl)cc2)c2ccccc2C2=NCCN21 (centres undefined),Potency,[1],inactive
same,Potency,[3],2.68 µM (active)
same,Potency,[4],15.1 µM (active)
CCCCCOc1cc2c(cc1-c1cc(/C=C/C(=O)O)ccc1O)C(C)(C)CCC2(C)C,Potency,[1],inactive
same,Potency,[4],12 µM (active)
C[C@H](NC(=O)Cc1cc(F)cc(F)c1)C(=O)N[C@@H]1N=C(c2ccccc2)c2ccccc2N(C)C1=O,Potency,[1],inactive
same,Potency,[4],inactive
CC12CCC3C(CCC4(O)CC(O)CCC34C=O)C1(O)CCC2C1=CC(=O)OC1 (centres undefined),Potency,[1],inactive
same,Potency,[2],258 nM (active)
CC1=C2C[C@H]3[C@@H](CC=C4C[C@@H](O)CC[C@@]43C)[C@@H]2CC[C@]12O[C@@H]1C[C@H](C)CN[C@H]1[C@H]2C,Potency,[1],inactive
same,outcome,[7],inactive
COC1CC(OC2CCC3(C)C(CCC4C3CCC3(C)C(C5=CC(=O)OC5)C(OC(C)=O)CC43O)C2)OC(C)C1OC1OC(CO)C(O)C(O)C1O (centres undefined),Potency,[1],inactive
same,Potency,[2],483 nM (active)
CN(C)CCc1c[nH]c2ccc(CN3CCN(C)S3(=O)=O)cc12,Potency,[1],inactive
same,Potency,[4],inactive
same,Potency,[2],inactive
COc1ccccc1CN[C@H]1C2CCN(CC2)[C@H]1C(c1ccccc1)c1ccccc1,Potency,[1],inactive
same,Potency,[3],0.19 µM (active)
same,Potency,[4],inactive
same,Potency,[2],inactive
N#C[C@@H](O[C@@H]1O[C@H](CO[C@@H]2O[C@H](CO)[C@@H](O)[C@H](O)[C@H]2O)[C@@H](O)[C@H](O)[C@H]1O)c1ccccc1,Potency,[1],inactive
same,Potency,[2],inactive
CCc1c(C(=O)C(N)=O)c2c(OCC(=O)OC)cccc2n1Cc1ccccc1,Potency,[1],inactive
same,Potency,[3],inactive
same,Potency,[4],13.5 µM (active)
same,Potency,[2],inactive
C[C@@](O)(COc1ccc(C#N)cc1)C(=O)Nc1ccc(C#N)c(C(F)(F)F)c1,Potency,[1],inactive
same,Potency,[4],1.51 µM (active)
CC(=O)OC1CC(O)C2(C)C(CC(OC(C)=O)C3(C)C2CCC2(C)C(c4ccoc4)C(=O)C4OC423)C1(C)C (centres undefined),Potency,[1],inactive
same,Potency,[2],inactive
CCCCCCn1c(=O)c(C(=O)Nc2ccc(C(=O)OCCC)cc2)c(O)c2ccccc21,Potency,[1],inactive
same,Potency,[3],inactive
same,Potency,[4],inactive
same,outcome,[2],inactive [at 9.23 µM]
